The list is not random: actives were taken first. Their share in the collection is about 27%.
Cav3 T inh – blocks human Cav3.2 T-type calcium channel; O95180; Cav3.2-expressing cells, Fluo-4 calcium fluorescence FDSS; hits give low values; B-score at 10 µM; 100,000 tested, 4% active;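 active means single-dose well whose peak fluorescence ratio is a statistical outlier from its plate by either plate-standardised score or position-corrected B-score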
CYP2C9 activ – increases human cytochrome P450 2C9 activity; recombinant CYP2C9, luciferin-H conversion, luminescence; hits give high values; factor 1 = untreated enzyme, 0 = blocked; AID 1024; activation factor at 5 µM; 96,000 tested, 1.4% active;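 active means activation factor of 2 or more for CYP2C9 at a 5 µM dose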;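 further: 0 = sulfaphenazole-blocked wells and 1 = vehicle-only wells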
CYP2C19 inhib – inhibitors of human CYP2C19. CYP2C19 Supersomes, luciferin-H EGE luminescence, 30 min. inhibition, % at 5 µM. P33261. 96,000 tested, 21% active;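 active means CYP2C19 inhibition above a set limit at 5 µM in the primary screen, cut at about 50% in these data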;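 further: plate controls were negative control wells for no effect and 2.5 mM tranylcypromine positive control for full effect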
Target sequence (P33261 whole entry, looked up): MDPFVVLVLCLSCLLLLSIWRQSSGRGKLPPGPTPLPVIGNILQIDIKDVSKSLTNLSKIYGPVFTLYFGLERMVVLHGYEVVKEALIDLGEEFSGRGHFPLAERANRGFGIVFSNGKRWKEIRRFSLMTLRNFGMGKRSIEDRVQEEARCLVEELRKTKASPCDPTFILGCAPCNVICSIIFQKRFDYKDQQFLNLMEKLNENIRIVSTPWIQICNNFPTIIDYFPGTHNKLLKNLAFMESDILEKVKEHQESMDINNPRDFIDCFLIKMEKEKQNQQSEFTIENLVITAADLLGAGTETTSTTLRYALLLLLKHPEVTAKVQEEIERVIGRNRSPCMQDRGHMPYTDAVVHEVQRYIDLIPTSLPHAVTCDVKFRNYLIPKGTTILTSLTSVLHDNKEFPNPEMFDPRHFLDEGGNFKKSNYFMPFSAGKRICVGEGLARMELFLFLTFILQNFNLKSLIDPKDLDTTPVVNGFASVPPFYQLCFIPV
CYP2C9 inh – blocks human cytochrome P450 2C9 | P11712 | CYP2C9 Supersomes, luciferin-H conversion, luminescence | inhibition, % at 5 µM | 96,000 tested, 20% active;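 active means blocking of liver enzyme CYP2C9 beyond about 50% at 5 µM, limit read from the data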
CYP2C19 activ – cytochrome P450 2C19 (human) activation; activation factor at 5 µM; recombinant CYP2C19, luciferin-H EGE luminescence; hits give high values; 0 = fully inhibited enzyme, 1 = untreated enzyme; 96,000 tested, under 10 active; P33261;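 active means activation factor of at least 2 at 5 µM in the primary screen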;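 further: 0 = wells with 2.5 mM tranylcypromine and 1 = vehicle-only wells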
An asterisk follows results filed as active; · = not tested or not shown.

SMILES	Cav3 T inh	CYP2C9 activ	CYP2C19 inhib	CYP2C9 inh	CYP2C19 activ
CCOC(=O)c1c(N)sc(=S)c2c1CCC2	0.209	1.1	-5.1	-7.3	1.1
COc1ccc(NC(=S)NC(NC(=O)c2cccc(C)c2)C(Cl)(Cl)Cl)c([N+](=O)[O-])c1 (centres undefined)	-6.72*	·	·	·	·
CCCCCCCCNC(C)C(O)c1ccc(SC(C)C)cc1 (centres undefined)	-4.45*	·	·	·	·
O=C(Nc1ccc2c(c1)OCO2)c1noc2c1CCCCC2	-1.34	0.1	21.8	88.7*	0.8
CC(C)CN(CCC(=O)O)CC(C)C	2.1	0.8	-26.6	21.6	1.3
COc1cc(NC(=O)c2ccc3c(c2)OCO3)ccc1NC(=O)c1ccco1	0.659	·	·	·	·
COc1cc2c(cc1OC)C1=C(C#N)CC/C(=N\S(=O)(=O)c3cccc(Cl)c3)N1CC2	-0.77	0.4	27.3	62.9*	0.7
CNc1cc(-n2nc(C)cc2-c2ccccc2)ncn1	1.45	0.5	60.9*	48.4	0.4
COCCNC(=O)CSc1nc2ccccc2c2nc(C)nn12	0.659	1	5.1	3.8	0.9
NS(=O)(=O)c1ccc(CCNC(=O)C2Cc3ccccc3CN2C(=O)c2ccco2)cc1 (centres undefined)	0.217	0.8	13.9	23.1	0.9
Cc1ccc(S(=O)(=O)Nc2ccc(C(=O)Nc3cc(C)on3)cc2)cc1	-0.252	·	·	·	·
Cc1ccc(C)c(NS(=O)(=O)c2cc(C(=O)Nc3ccccc3-c3ccccc3)ccc2Cl)c1	-3.75	0.3	79.3*	69.7*	0.2
O=C(CSc1oc(-c2ccco2)nc1S(=O)(=O)c1ccc(Cl)cc1)NCC1CCCO1 (centres undefined)	-0.184	0.6	75.7*	35.4	0.2
O=C(CCC1CCCC1)Nc1ccc(OCC(=O)N2CCOCC2)cc1	1.1	·	·	·	·
C#CCNC(=O)C1=C[C@@H](C2CCCCC2)[C@H](CCCO)[C@@H](OCC)O1	0.197	·	·	·	·
Clc1ccc(SCc2cn3ccsc3n2)cc1	-2.46	1.2	52.7*	-20.3	0.5
CCCCn1c(-c2nonc2N)nc2ccccc21	-3.49	0.7	6.2	26.8	0.9
N#Cc1ccc(-c2cccnc2)nc1SCc1ccc(Cl)cc1Cl	-3.22	0.4	18.1	56.1*	0.8
CCOC(=O)c1cccc(NC(=O)CSc2nnc(COc3ccc(Cl)cc3)o2)c1	-0.0219	0.7	5.4	34.3	0.9
Cc1ccc(C(C(=O)NC2CCCC2)N(Cc2ccc3c(c2)OCO3)C(=O)Cc2cccs2)cc1 (centres undefined)	-0.228	·	·	·	·
Cc1ccc(N/C=C/C(=O)c2sc(-c3ccccc3)nc2C)cc1	-2.14	0.8	8.5	20.9	0.9
CCOC(=O)C1=C(C)N(CCCC(=O)O)C(=O)NC1c1cc2ccccc2c2ccccc12 (centres undefined)	0.279	·	·	·	·
CCn1c(=O)cc(N2CCCCC2)[nH]c1=O	0.0327	1.2	-8.9	-19.5	1.1
Cc1c(C#N)c(N)c(C(=O)c2ccccc2)n1Cc1ccccc1	-1.51	0.2	99.3*	75.8*	0
CC(C)C(O)(C#CCN1CCCC1)c1ccccc1 (centres undefined)	1.99	0.9	50.1*	7.0	0.5
SMILES	Cav3 T inh	CYP2C9 activ	CYP2C19 inhib	CYP2C9 inh	CYP2C19 activ
O=C1CC(c2ccncc2)c2cc3c(cc2N1)OCO3 (centres undefined)	0.393	0.3	48.4	68.0*	0.5
O=C1CSC(=S)N1Cc1cccnc1	0.636	0.2	52.9*	76.5*	0.5
Cc1sc(-c2ccncc2)nc1OC(=O)c1cc(Cl)cc(Cl)c1	-0.532	0.3	53.3*	68.0*	0.5
Cc1cc(C)n(C(=O)c2ccc(C)c(S(=O)(=O)N3CCCC3)c2)n1	0.0279	0.5	73.2*	54.7*	0.3
COCCSc1ccccc1C(=O)Nc1nncs1	0.285	1	0.5	-2.5	1
CCCn1c(SCC(=O)c2ccc3c(c2)OCCO3)nnc1-c1ccco1	0.114	0.8	31.2	20.7	0.7
CSc1nsc(/C=C/Nc2cccc(Cl)c2)c1C#N	-0.0205	0.3	20.0	65.4*	0.8
Cc1ccc(NC(=S)NCc2ccccn2)cc1	0.255	0.3	32.4	69.2*	0.7
O=C(c1cnn2c(C(F)(F)F)cc(-c3cccs3)nc12)N1CCN(Cc2ccccc2)CC1	0.19	·	·	·	·
CCCSc1nnc(CSc2nc3ccccc3s2)n1-c1ccccc1	-2.59	0.3	55.3*	70.0*	0.4
CCOC(=O)CSc1nc2cc3c(cc2cc1CC)OCCO3	-4.59*	·	·	·	·
O=C(Cc1coc2ccc3ccccc3c12)NCc1ccccc1	-1.32	2.8*	86.2*	-183.7	0.1
CCOC(=O)N1CCN(C(=O)C(=O)Nc2ccc3nc4n(c(=O)c3c2)CCCCC4)CC1	0.711	0.5	27.5	52.3*	0.7
COc1ccc(Cc2nn3c(Cn4nnc5ccccc54)nnc3s2)cc1	0.326	0.2	87.3*	79.1*	0.1
CC1(C)Cc2c(c(N3CCOCC3)nc3sc4c(NN)ncnc4c23)CS1	0.766	0.9	-17.9	9.7	1.2
COc1ccc(CCNC(=O)CCn2c(=O)oc3ccccc32)cc1	0.534	0.8	17.5	23.8	0.8
Cc1c(C2N3CC4(C)CN2CC(C)(C3)C4=O)c2ccccc2n1C (centres undefined)	-0.37	1.2	21.3	-17.9	0.8
CCOC(=O)C1CCCN(C(=O)C2CCCN(S(=O)(=O)c3ccc4c(c3)oc(=O)n4C)C2)C1 (centres undefined)	-0.0237	0.2	28.0	80.6*	0.7
COc1ccc(C2CC(=O)N3C(=C2C#N)SCC3(O)c2ccccc2)cc1 (centres undefined)	-6.04*	0	83.9*	99.5*	0.2
COC(=O)CSc1nc2ccc(C)cc2[nH]1	0.879	1	4.5	-2.7	1
Cn1c(=O)c2c(nc(Br)n2Cc2ccccc2Cl)n(C)c1=O	0.107	0.6	76.6*	44.4	0.2
CCOC(=O)C1CCCCN1Cc1ccc(F)cc1 (centres undefined)	0.355	1.1	66.2*	-9.3	0.3
Cn1c(=O)oc2cc(S(=O)(=O)N3CCC(C(=O)N4CC=C(c5ccccc5)CC4)CC3)ccc21	0.0768	1.1	72.9*	-5.1	0.3
CCOC(=O)N1CCN(C(=O)C2c3cc(OC)c(OC)cc3C(=O)N3CCc4ccccc4C23)CC1 (centres undefined)	1.67	0.2	6.1	76.2*	0.9
CS(=O)(=O)N(CC(=O)Nc1ccc2c(c1)OCO2)c1ccc(Cl)cc1	-1.64	0.1	88.4*	89.9*	0.1
COc1ccc(C(=O)Nc2cccc(C)c2)cc1S(=O)(=O)N1CCOCC1	1.16	0.9	22.8	5.9	0.8
Cc1cn(C(=O)C(C)N2C(=O)c3ccccc3C2=O)c(C)n1 (centres undefined)	0.346	0.8	50.5*	24.7	0.5
O=C(O)c1nn(-c2ccc(Cl)cc2)ccc1=O	0.278	1.1	-7.3	-8.6	1.1
